Experimental data reported in PubChem BioAssay (NCI).
Compounds without any hit were thinned out: in the full panel of roughly 83,000, 20% have a hit.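 Activity criterion: percent growth below 10, measured after cells in 96-well plates were exposed to a single compound concentration for 48 hours.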 Unmarked numbers belong to inactive results. Active and inactive are the calls of the source.

Test system: CAKI-1 renal
Experiment: NCI-60 one-dose screen, 48 h (100 = growth as untreated, 0 = no growth, -100 = all killed)
Conditions: 10 µM unless noted

Compound	growth
N#Cc1c(Nc2ccc(N3CCOCC3)cc2)nc(SCC(=O)c2ccc(Br)cc2)nc1-c1ccccc1	99.7%
O=C(NNC(=O)c1ccc(NC(=O)c2ccccn2)cc1)Nc1ccc2ccccc2c1	106%
CC(=O)OC[C@]12CC[C@@H]([C@@H](C)c3nnc(-c4ccncc4)o3)[C@@H]1[C@H]1CC[C@@H]3[C@@]4(C)CC[C@H](OC(C)=O)C(C)(C)[C@@H]4CC[C@@]3(C)[C@]1(C)CC2	64.4%
CCN(CC)Cc1cc(Nc2ccnc3cc(Cl)ccc23)ccc1O	88.3%
COc1ccc(/C=C/C(c2cc(OC)c(OC)c(OC)c2)n2cncn2)cc1 (stereo unspecified)	51.6%
Cc1ccc(C)c2c(C)c(C(=O)Nc3cccc(-n4cccn4)c3)oc12	44.6% [50 µM]
COc1ccc(/C=C/C(c2cc(OC)c(OC)c(OC)c2)n2ccnc2)cc1O (stereo unspecified)	60.2%
O=S(=O)(NCCCNc1nccc(-c2c(-c3cccc(F)c3)nc3occn23)n1)c1ccc(F)cc1	37.1%
Cn1cc(-c2ccc(-c3cn(C)c4ccc(Cl)cc34)[nH]2)c2cc(Cl)ccc21	4.42% (active)
S=C(c1ccc2c(c1)OCO2)N1CCN(c2cccc(Cl)c2)CC1	15.5%
O=C(O)c1ccc(-c2ccc(/C=N/Nc3nc(Nc4ccccc4)nc(N4CCCCC4)n3)o2)cc1	-5.95% (active)
COc1cccc(Nc2ncnc3cc(NC(=O)CCl)ccc23)c1	-97.2% (active)
COc1ccc(-c2n[nH]c(=O)c3nc(NC(=S)Nc4ccc(Oc5ccccc5)cc4)sc23)cc1	87.3%
COc1ccc(C(=O)N2c3ccccc3Sc3ccccc32)c(C(F)(F)F)c1	31.8%
C#CCNC(=O)[C@]1(C)CCC[C@@]2(C)[C@H]1CC=C1C=C(C(C)C)CC[C@@H]12	87.9%
O=C(CCCCCNC(=O)c1cc(=O)c(O)co1)Nc1ccccc1	95.3%
CNC1=CC(=O)c2c(C(=O)OC)c(C)[n+]([O-])c(C)c2C1=O	74.4%
O=C1/C(=C\c2ccccn2)c2ccccc2N1c1c(Cl)cccc1Cl	-1.37% (active)
COc1cc(OC)cc(-c2ccc(-c3ccc(C(=N)N)o3)o2)c1	81.3%
C#CCOc1cccc(-c2ncnc3cc(NC(=O)C=C)ccc23)c1	15.9%
COc1ccc(-c2nn(-c3ccccc3)cc2/C=C/C(=O)NNC(=O)Nc2ccc(C)cc2)cc1	91.5%
C/C(Cc1ccc(Cl)cc1)=C(\c1ccc(OCCCN(C)C)cc1)c1ccc(OC(=O)Cc2ccccc2)cc1	97%
CCOC(=O)C(=CNc1cnc(Nc2ccc(N3CCOCC3)cc2)nc1Oc1ccc(OC)cc1)C(=O)OCC	25.1%
CC[N+]1(CC)CC[N+]2(CCCC(C)CC2)CC1 (stereo unspecified)	101%
CCNc1nc(O)c(/C=C2\C=Nc3ncccc32)s1	20.6%
COc1cc(/C=N/Nc2ccc(Br)cc2)cc(OC)c1OC	10.2%
